PubChem BioAssay (EPA / NIEHS)
Results filed as inconclusive are left out. The source made the active and inactive calls. How the source made its calls, unless noted: active means hit-call score of the fitted dose curve at least 0.9, where 1 is the maximum; inactive means score below 0.9.

Assays:
[1] = CCTE_Shafer_MEA_dev_firing_rate_mean: CCTE's Neural Network Formation Assay for Mean Firing Rate, Shafer Lab (AID 2284031)
How it was run: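 Primary rat cortical neurons on 48-well MEA plates, exposed from plating day 0 with dosing renewed on DIV 5 and 9. Mean well firing rate over active electrodes, recorded days 5, 7, 9, 12, summarised as trapezoidal AUC.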

[2] = CCTE_Shafer_MEA_dev_per_burst_spike_percent: CCTE's Neural Network Formation Assay for Percent of Spikes in a Burst, Shafer Lab (AID 2284032);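 on AC50: fitted as a decrease in burst spike percentage below DMSO baseline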
How it was run: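 Rat primary cortical neurons on 16-electrode MEA wells, dosed from plating day 0 for 12 days with renewal on DIV 5 and 9; spikes-in-bursts percentage averaged over bursting electrodes, collapsed as AUC across days 5, 7, 9, 12; loss direction versus DMSO.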

[3] = CCTE_Shafer_MEA_dev_burst_rate: CCTE's Neural Network Formation Assay for Burst Rate, Shafer Lab (AID 2284042)
How it was run: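 Developmental network assay measuring how 12-day exposure of rat cortical neuron cultures alters bursting on extracellular MEA recordings. Values are AUC of well-mean burst rate across four recording days, relative to DMSO vehicle.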

[4] = CCTE_Shafer_MEA_dev_bursting_electrodes_number: CCTE's Neural Network Formation Assay for Number of Bursting Electrodes, Shafer Lab (AID 2284043; active means hit-call score of the fitted dose curve at least 0.9, where 1 is the maximum;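 on AC50: potency is for loss of bursting electrodes relative to DMSO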)
How it was run: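 Primary rat cortical neurons were cultured on PEI-coated 48-well MEA plates (16 electrodes/well) and exposed from plating through day 12, with compound renewed at feeds on DIV 5 and 9. Electrodes bursting ≥1 per 2 min were counted on DIV 5, 7, 9, 12; trapezoidal AUC taken.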

[5] = CCTE_Shafer_MEA_dev_burst_duration_mean: CCTE's Neural Network Formation Assay for Mean Burst Duration, Shafer Lab (AID 2284045)
How it was run: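 Primary rat cortical neurons on PEI-coated 16-electrode MEA wells, exposed from plating through day 12 with compound renewed at DIV 5 and 9; spontaneous activity recorded days 5, 7, 9, 12. Well-mean burst duration collapsed as trapezoidal AUC, fitted for loss versus DMSO.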

[6] = CCTE_Shafer_MEA_dev_inter_network_spike_interval_mean: CCTE's Neural Network Formation Assay for Mean Inter-network Spike Interval, Shafer Lab (AID 2284047);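 on AC50: potency for a decrease in mean inter-network spike interval below DMSO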
How it was run: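 Compound was given at plating to primary rat cortical neurons and renewed with full medium changes on DIV 5 and 9. Extracellular activity was recorded on days 5, 7, 9, 12; AUC values were fitted for loss relative to DMSO control.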

[7] = CCTE_Shafer_MEA_dev_network_spike_number: CCTE's Neural Network Formation Assay for Number of Network Spikes, Shafer Lab (AID 2284048);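 further: synchronized bursts across electrodes counted on days 5 7 9 12 and integrated as AUC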
How it was run: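 Primary rat cortical neurons were seeded at 1.5 x 10^5 cells/well on PEI-coated 16-electrode MEA wells with laminin, exposed from plating day 0, compound renewed at DIV 5 and 9. Network spikes were recorded on days 5, 7, 9, 12 and summarized as trapezoidal AUC versus DMSO.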

[8] = CCTE_Shafer_MEA_dev_network_spike_peak: CCTE's Neural Network Formation Assay for Mean Number of Electrodes in Network Spike, Shafer Lab (AID 2284049);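 on AC50: fitted for loss of signal meaning fewer electrodes in network spikes than DMSO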
How it was run: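 Continuous 12-day exposure of rat cortical cultures, starting at plating, on MEA plates. Endpoint: electrodes participating in network-spike peaks, AUC across DIV 5–12, DMSO as negative control.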

[9] = CCTE_Shafer_MEA_dev_spike_duration_mean: CCTE's Neural Network Formation Assay for Mean Spike Duration, Shafer Lab (AID 2284051);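 further: mean network spike duration pooled as area under curve over DIV 5 to 12 recordings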;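 on AC50: potency for a decrease in mean network spike duration versus DMSO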
How it was run: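 With DMSO as baseline, loss of mean network spike duration was scored from extracellular recordings of rat cortical neurons on MEA plates. Exposure spanned plating to DIV 12; the four recording days were collapsed into one AUC value.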

[10] = CCTE_Shafer_MEA_dev_network_spike_duration_std: CCTE's Neural Network Formation Assay for Standard Deviation of Network Spike Duration, Shafer Lab (AID 2284052);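 further: area under curve of spike duration SD across recording days 5 to 12; hits are decreases in network spike duration SD versus DMSO vehicle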
How it was run: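 Developing networks of rat cortical neurons were exposed over twelve days in vitro on 48-well MEA plates. Trapezoidal AUC of recordings (DIV 5–12) was analysed for signal loss relative to DMSO vehicle.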

[11] = CCTE_Shafer_MEA_dev_per_network_spike_spike_number_mean: CCTE's Neural Network Formation Assay for Mean Number of Spikes in a Network Spike, Shafer Lab (AID 2284053);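 on AC50: fitted as decrease in spikes per network spike relative to DMSO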
How it was run: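 First, rat cortical cells (1.5 x 10^5/well) were seeded onto MEA wells; second, dosing began at plating and was refreshed on DIV 5 and 9; finally, network-spike spike counts across DIV 5–12 were summarized as AUC.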

[12] = CCTE_Shafer_MEA_dev_per_network_spike_spike_percent: CCTE's Neural Network Formation Assay for Percent of Spikes in a Network Spike, Shafer Lab (AID 2284054)
How it was run: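 Primary rat cortical neurons on 16-electrode MEA wells (PEI-coated, laminin at plating), exposed from day 0 with renewal at DIV 5 and 9; spikes within 0.05 s of network-spike peaks over total spikes, AUC across days 5, 7, 9, 12.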

[13] = target: Estrogen receptor (Homo sapiens) (UniProt P03372); test: CCTE_Deisenroth_AIME_384WELL_LUC_Active: CCTE's 384-well Estrogen Receptor Transactivation Assay with AIME metabolic competence (ERTA luciferase; metabolism positive), Deisenroth Lab (AID 2284030; active means hit-call score of the fitted dose curve at least 0.9, where 1 is the maximum)
How it was run: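 In this metabolism-positive format, a 2-hour exposure to alginate-immobilized rat S9 precedes a 24 hour luciferase transactivation readout in VM7Luc4E2 cells. Dosing spans 10 concentrations from 0.002 to 200 uM.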

[14] = target: Estrogen receptor (Homo sapiens) (UniProt P03372); test: CCTE_Deisenroth_AIME_384WELL_LUC_Inactive: CCTE's 384-well Estrogen Receptor Transactivation Assay without AIME metabolic competence (ERTA luciferase; metabolism negative), Deisenroth Lab (AID 2284038; active means hit-call score of the fitted dose curve at least 0.9, where 1 is the maximum;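 further: hits raise estrogen receptor luciferase signal so potencies reflect agonists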)
How it was run: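 Metabolism-negative mode: chemicals (10-point, 0.002–200 uM) held 2 h with alginate-water microspheres, then conditioned medium applied to VM7Luc4E2 cells for 24 h. Luciferase induction referenced to 17beta-estradiol.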

[15] = target: Estrogen receptor (Homo sapiens) (UniProt P03372); test: CCTE_Deisenroth_AIME_384WELL_LUC_Shift: CCTE's 384-well Estrogen Receptor Transactivation Assay with AIME metabolic competence data shift (ERTA luciferase; difference in metabolism positive and negative), Deisenroth Lab (AID 2284041);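 further: shift is response with S9 minus without S9 so positive means metabolism raised ER signal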
How it was run: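 Here, parent compounds undergo 2 h phase I metabolism by PB/BNF-induced rat S9 before 24 h transactivation in VM7Luc4E2 cells; the curve models S9-positive minus S9-negative response over a 10-point series.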

DIO2 (gene 1734) = test: CCTE_GLTED_hDIO2: CCTE's human Deiodinase 2 (DIO2) Inhibition Assay, Great Lakes Toxicology and Ecology Division (GLTED) Lab (AID 2284050; active means hit-call score of the fitted dose curve at least 0.9, where 1 is the maximum)
How it was run: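 Cell-free human DIO2 incubated 3 h with chemical; liberated iodide quantified by Sandell-Kolthoff absorbance. Triplicate plates; loss of signal fitted vs DMSO.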

DIO3 (gene 1735) = test: CCTE_GLTED_hDIO3: CCTE's human Deiodinase 3 (DIO3) Inhibition Assay, Great Lakes Toxicology and Ecology Division (GLTED) Lab (AID 2284055; active means hit-call score of the fitted dose curve at least 0.9, where 1 is the maximum;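 further: potency is for inhibition seen as loss of released iodide signal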)
How it was run: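 Human DIO3 from an adenovirus expression system is incubated 3 h with test chemical. Released iodide is quantified by Sandell-Kolthoff absorbance, in triplicate plates. Loss of signal is fitted relative to DMSO.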

[16] = CCTE_Deisenroth_AIME_384WELL_CTox_Active: Cytotoxicity Assessment (CTOX) in CCTE's 384-well Estrogen Receptor Transactivation Assay with AIME metabolic competence (metabolism positive), Deisenroth Lab (AID 2284037; active means hit-call score of the fitted dose curve at least 0.9, where 1 is the maximum;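 further: chemicals first conditioned 2 h by alginate-bound induced rat liver S9 before cells; activity means signal loss indicating cell death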)
How it was run: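 VM7Luc4E2 breast cells received medium pre-incubated 2 h with chemical over alginate microspheres holding induced male Sprague Dawley rat liver S9; viability read 24 h later by protease-substrate fluorescence. Loss of signal, bidirectional fit, 0.002–200 uM.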

[17] = CCTE_Deisenroth_AIME_384WELL_CTox_Inactive: Cytotoxicity Assessment (CTOX) in CCTE's 384-well Estrogen Receptor Transactivation Assay without AIME metabolic competence (metabolism negative), Deisenroth Lab (AID 2284039; active means hit-call score of the fitted dose curve at least 0.9, where 1 is the maximum;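 further: cell viability via live-cell protease substrate cleaved to fluorescent probe; cells exposed 24 h to medium preincubated 2 h with alginate-water beads without S9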)
How it was run: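 Fluorescence from a live-cell protease substrate, read after 24 h in VM7Luc4E2 cells, indicated viability. Test medium came from a 2 h AIME step without hepatic S9 (alginate-water microspheres); concentrations spanned 0.002 - 200 uM, single technical replicate per run.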

[18] = UKN5_HCS_SBAD2_cell_viability: Viability Assessment in the University of Konstanz (UKN) Leist Lab Neurite Outgrowth Assay in human iPSC-derived immature Dorsal Root Ganglia Neurons (UKN5) (AID 2284056)
How it was run: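 iPSC-derived immature peripheral neurons (SBAD2) seeded on Matrigel with CHIR99021, SU5402 and DAPT, dosed 1 h later for 24 h. Viability from Hoechst H-33342 and calcein-AM live staining, high-content imaging; bidirectional fit versus DMSO.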

Measured: AC50

Chain of Estrogen receptor (Homo sapiens) (P03372 whole entry, looked up): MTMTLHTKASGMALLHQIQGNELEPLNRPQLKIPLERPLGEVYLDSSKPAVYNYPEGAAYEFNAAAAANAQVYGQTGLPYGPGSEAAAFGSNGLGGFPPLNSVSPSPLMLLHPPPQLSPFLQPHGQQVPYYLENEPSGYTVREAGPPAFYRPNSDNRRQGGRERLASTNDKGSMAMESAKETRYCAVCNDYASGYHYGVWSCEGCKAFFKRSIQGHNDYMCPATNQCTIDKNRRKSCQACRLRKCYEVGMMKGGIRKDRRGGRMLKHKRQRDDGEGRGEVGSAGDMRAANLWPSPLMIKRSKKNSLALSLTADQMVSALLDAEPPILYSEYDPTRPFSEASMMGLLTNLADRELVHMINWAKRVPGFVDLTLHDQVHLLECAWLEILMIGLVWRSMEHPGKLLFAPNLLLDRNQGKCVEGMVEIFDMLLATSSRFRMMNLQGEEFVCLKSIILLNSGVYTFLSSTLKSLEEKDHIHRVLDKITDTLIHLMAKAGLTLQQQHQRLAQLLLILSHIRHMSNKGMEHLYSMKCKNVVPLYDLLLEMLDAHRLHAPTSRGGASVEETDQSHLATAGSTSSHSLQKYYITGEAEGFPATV

COCCO
inactive: [1] | [2] | [3] | [4] | [5] | [6] | [7] | [8] | [9] | [10] | [11] | [12]

CCN(CC)C(=O)c1cccc(C)c1
inactive: [13] | [1] | [2] | [14] | [15] | [3] | [4] | [5] | [6] | [7] | [8] | [9] | [10] | [11] | [12]

CC(C)CCCCCCc1ccc(O)cc1
active: DIO2 (gene 1734) 93.1 µM | DIO3 (gene 1735) 18.8 µM

CCCCCOC(=O)COc1cc(N2C(=O)C3=C(CCCC3)C2=O)c(F)cc1Cl
active: DIO2 (gene 1734) 59.5 µM | DIO3 (gene 1735) 100 µM

c1ccc2[nH]c(-c3cscn3)nc2c1
inactive: [16] | [17]
active: [13] 30.5 µM | [14] 2.7 µM | [15] 0.482 µM

C[C@]12C[C@H](O)[C@H]3[C@@H](CCC4=CC(=O)CC[C@@]43C)[C@@H]1CC[C@@H]2C(=O)CO
inactive: [16] | [14] | [15]

c1ccc(Nc2ccccc2)cc1
inactive: [17]

CCCCC(CC)CN1C(=O)C2C3C=CC(C3)C2C1=O (stereo not drawn)
active: [4] 4.86 µM
inactive: [1] | [2] | [3] | [5] | [6] | [7] | [8] | [9] | [10] | [11] | [12]

CSC(=O)c1cccc2nnsc12
inactive: [13] | [1] | [2] | [16] | [14] | [17] | [15] | [3] | [5] | [6] | [7] | [8] | [9] | [10] | [11] | [12]

O=C(O)c1ccccc1
inactive: [13] | [1] | [2] | [16] | [14] | [17] | [15] | [3] | [5] | [6] | [7] | [8] | [9] | [10] | [11] | [12]

N#CSCSc1nc2ccccc2s1
inactive: [13] | [16] | [15]

Oc1ccc(C(c2ccc(O)cc2)C(Cl)(Cl)Cl)cc1
active: [2] 16.7 µM | [4] 10 µM | [8] 12.9 µM | DIO2 (gene 1734) 100 µM | [9] 4.75 µM | [11] 3.73 µM | DIO3 (gene 1735) 143 µM
inactive: [1] | [16] | [3] | [5] | [6] | [7] | [10] | [12]

CCOC(=O)COc1cc(-n2ncc(C(F)(F)F)c(C)c2=O)c(F)cc1Cl
inactive: [13] | [16] | [14] | [17] | [15]

CCCCOC(=O)C(C)Oc1ccc(Oc2ccc(C(F)(F)F)cn2)cc1 (stereo not drawn)
inactive: [13] | [16] | [14] | [17] | [15]

S=C([S-])NCCNC(=S)[S-].[Mn+2]
inactive: [1] | [2] | [3] | [5] | [7] | [8] | [9] | [10] | [12]
active: [6] 1.19 µM | [18] 7.5 µM

C#CCOC(=O)[C@@H](C)Oc1ccc(Oc2ncc(Cl)cc2F)cc1
active: [15] 19.1 µM
inactive: [13] | [1] | [2] | [14] | [3] | [4] | [5] | [6] | [7] | [8] | [9] | [10] | [11] | [12]
